Experimental findings from PubChem BioAssay (NCI) are described below.

Where “and” joins values, the source holds several entries; their conditions need not be identical. Equal values may be shown once. Compounds without any hit were thinned out: in the full panel of roughly 83,000, 20% have a hit.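 Testing used 96-well plates and a 48-hour single-concentration exposure. Example: -40 means 40% of the starting cells died.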 Unmarked numbers belong to inactive results. Calls of active or inactive are those of the source. The calls were made as follows: active = growth percent below 10; inactive = the rest.

What all share (assay): NCI-60 one-dose screen, 48 h (100 = growth as untreated, 0 = no growth, -100 = all killed)
Common to all, as to conditions: 10 µM unless noted

For assay [1], the system named is DU-145 prostate.
Assay [2] deals with K-562 leukemia.
The subject of assay [3] is MALME-3M melanoma.
Assay [4] deals with MDA-MB-231 breast.
Assay [5] concerns RXF 393 renal.
Assay [6] concerns SF-268 CNS.
Assay [7] has as its system SF-295 CNS.
In assay [8] the test system is SF-539 CNS.
Assay [9] relates to UACC-257 melanoma.
The subject of assay [10] is M14 melanoma.

For the compound `CCCn1nc(C(=O)N2CCCCC2)c2c1CCC(N1CCC(c3ccncc3)CC1)C2` (stereo not given), the growth is 105% in assay [1]; 101% in assay [2]; 115% in [3]; 118% in assay [4]; 117% in assay [5]; 97% in assay [6]. For the same compound, the growth in [7] was 106%; in [8], 107%; in [9], 102%; in assay [10], 97.3%.
Take `Cc1c(O)c(O)cc2c3c(oc12)CC(c1ccc2c(c1)OCO2)CC3=O` (stereo not given): the growth was 97.7% in [1]; 82.1% in [2]; 105% in assay [3]; 76.9% in [4]; 115% in assay [5]; 83.3% in assay [6]. Also, the growth was 106% in assay [7], 81.8% in assay [8], 94.7% in [9] and 84% in [10].
Turning to `COC(=O)/C=C1/SC(=Nc2ccc([N+](=O)[O-])cc2)N(CCc2c[nH]c3ccccc23)C1=O`, the growth was 66.8% in assay [1]; 25.8% in [2]; 86.5% in [3]; 72.1% in [4]; 70.4% in assay [5]; 75.7% in [6]. The growth in [7] is 84.2%; in assay [8], 79.6%; in assay [9], 71.6%; in assay [10], 52%.
As to `Cn1c(=O)c2c(nc(Nc3cc(=O)[nH]c(=O)[nH]3)n2Cc2ccccc2)n(C)c1=O`, the growth in assay [1] is 2.17% (active); in assay [2], 87.5%; in assay [3], 103%; in assay [4], 99.7%; in assay [5], 81.7%; in [6], 24.9%. In addition, the growth was 101% in assay [7], 94.2% in assay [8], 47.3% in assay [9] and 91.8% in [10].
For the compound `COC(=O)c1nc(-c2ccccc2)oc1S(=O)(=O)N(C)CCO`, the growth was 65.4% in [1]; 22.2% in [2]; 69.6% in [3]; 78.3% in assay [4]; 64.8% in assay [5]; 92.3% in assay [6]. The growth is 104% in assay [7], 68.7% in assay [8], 63.8% in assay [9] and 41.1% in assay [10].
As for `CC[C@]1(O)CC2CN(CCc3c([nH]c4ccccc34)C(C(=O)OC)(c3cc4c(cc3OC)N(C=O)[C@H]3[C@@](O)(C(=O)OC)[C@H](OC(C)=O)[C@]5(CC)[C@@H]6C[C@@H]6CN6CC[C@]43[C@@H]65)C2)C1` (stereo not given in full), the growth in assay [1] is -41.4% (active); in assay [2] it was 27.5%; in assay [3], 34.2%; in [4] it was -27.5% (active); in assay [5] it was 32.9%; in assay [6] it was 15.3%. In addition, the growth in assay [7] was -4.56% (active); in assay [8] it was 0.385% (active); in [9], 53.2%; in assay [10] it was -31.6% (active).
Consider `O=C(CCCCCCCCC(=O)N/N=C\c1ccccc1O)N/N=C\c1ccccc1O`, for which the growth in [1] was 26.7%; in assay [2] it was 16.4%; in [3], 15.1%; in assay [4] it was 38.1%; in [5] it was 31.1%; in assay [6], 14.6%. Moreover, the growth in assay [7] is 36%; in assay [8] it was 16.7%; in [9], 20.2%; in assay [10] it was -9% (active).
For the compound `O=C1C=CC(=O)N1c1ccc2ccccc2c1`, the growth in assay [1] was 94.4% and 99.5%; in assay [2], 47% and 35.5%; in assay [3] it was 69.4% and 30.9%; in [4], 111% and 96.5%; in [5], 83.3% and 102%; in assay [6], 100% and 105%. Further, the growth in assay [7] is 112% and 99%; in [8], 108% and 93.6%; in assay [9], 92.5% and 91.1%; in assay [10], 91.1% and 103%.
With `CCOC(=O)c1ccc(Nc2ncnc3c2cnn3-c2cccc(F)c2)cc1`, the growth in assay [1] is 106%; in assay [2], 96.7%; in assay [3], 103%; in [4], 93.3%; in assay [5] it was 105%; in assay [6] it was 94.2%. The growth in assay [7] is 100%; in [8] it was 98.5%; in assay [9] it was 99.6%; in assay [10], 99.1%.
Consider `CCCCCCCCCCCCCCCCCCOc1cccc(CC(=O)OCC[N+](CC)(CC)CC)c1`, for which the growth was 73.8% in assay [1]; 31.8% in [2]; 74.1% in assay [3]; 41.4% in [4]; 8.82% (active) in assay [5]; 61.7% in assay [6]. Further, the growth in assay [7] is 40.9%; in assay [8], 51.1%; in assay [9], 114%; in [10] it was 42.3%.
Regarding `COc1ccc(CCNC(=O)COc2cc3c(Nc4ccc(F)c(Cl)c4)ncnc3cc2OC)cc1OC`, the growth is 58% in assay [1]; 112% in [2]; 86.9% in [3]; 94.4% in assay [4]; 96% in [5]; 85.7% in assay [6]. Besides, the growth in [7] is 98.1%; in assay [8] it was 103%; in [9], 110%; in assay [10] it was 101%.
As to `Cc1nc2sc(C(=O)Nc3cccc4ccccc34)c(N)c2cc1C(=O)/C=C/c1ccccc1`, the growth was -3.16% (active) in assay [1]; 12% in assay [2]; 34% in assay [3]; -16.2% (active) in [4]; -87.2% (active) in [5]; 9.83% (active) in [6]. In addition, the growth in assay [7] was -30.7% (active); in assay [8] it was -20.1% (active); in [9], 68.9%; in assay [10] it was -15.3% (active).
Take `Clc1ccc2c(c1)N(c1ncnc3ccc(-c4cnc5[nH]ccc5c4)cc13)CC2`: the growth in [1] is 27.6%; in assay [2] it was 5.53% (active); in assay [3] it was 7.46% (active); in [4], 35.6%; in assay [5], 4.78% (active); in assay [6] it was 39.8%. In addition, the growth is 19.7% in assay [7], 27.5% in [8], 34.4% in assay [9] and 8.89% (active) in assay [10].
As to `c1ccc(Cc2cccc[n+]2C(c2ccccc2)c2ccccc2)cc1`, the growth was 68.9% in assay [1]; 33% in [2]; 23% in assay [3]; 68.2% in [4]; 93.3% in [5]; 64.9% in [6]. The growth is 73.6% in [7], 56.6% in assay [8], 7.44% (active) in [9] and 59.8% in assay [10].
As to `CN1C(=O)/C(=C/c2ccc(C(=O)Nc3ncc(Cc4ccccc4Cl)s3)cc2)SC1=S`, the growth in [1] was 73%; in assay [2], 71.8%; in assay [3] it was 62.2%; in assay [4], 56.7%; in assay [5] it was 69.1%; in [6], 80.9%. Further, the growth in assay [7] was 58.4%; in assay [8], 77%; in [9], 89.3%; in [10], 42.1%.
`COc1cc(-c2nc(SCCC(C)C)nc(Nc3ccc(F)cc3)c2C#N)cc(OC)c1OC`: the growth in [1] is 66.2%; in [2], 85.2%; in [3] it was 94.4%; in assay [4], 38.4%; in assay [5], 95.5%; in assay [6], 65.9%. Further, the growth was 85.4% in assay [7], 52.3% in assay [8], 103% in [9] and 91% in assay [10].
Regarding `Cc1nc2sc(C(=O)Nc3cccc4ncccc34)c(N)c2cc1C(C)O` (stereo not given), the growth in [1] was 109%; in assay [2], 28.8%; in [3], 74.5%; in [4], 76.1%; in assay [5] it was 70.1%; in assay [6], 87.7%. For the same compound, the growth in assay [7] is 59.8%; in [8], 82.4%; in assay [9], 75.9%; in assay [10], 62%.
As to `CCOC(=O)CC1CSC(c2cccc(Cl)c2)=N1` (stereo not given), the growth in [1] is 111%; in assay [2], 92.9%; in assay [3], 108%; in [4], 105%; in assay [5], 106%; in [6], 101%. Moreover, the growth in assay [7] is 102%; in assay [8], 114%; in assay [9], 99.1%; in assay [10], 101%.
On to `Nc1nc(CSc2n[nH]c(N)n2)nc(Nc2ccccc2)n1`, for which the growth is 104% in assay [1]; 99.1% in [2]; 104% in assay [3]; 105% in assay [4]; 114% in assay [5]; 93.1% in assay [6]. The growth was 97.6% in [7], 102% in assay [8], 107% in assay [9] and 105% in assay [10].
Turning to `Nc1nc(Nc2cccnc2)sc1C(=O)c1ccccc1F`, the growth in assay [1] was 17.8%; in assay [2], 66.5%; in assay [3], 157%; in [4], 83.1%; in assay [5], -42% (active); in assay [6], 20.8%. Also, the growth in [7] was 34.9%; in assay [8], -3.32% (active); in assay [9] it was 72.9%; in [10], 59.2%.
As for `Cc1ccc(-c2nc3nc(-c4ccc(F)cc4)nc(N4CCCNCC4)c3o2)cc1`, the growth was -94.8% (active) in [1]; -28.4% (active) in assay [2]; -72.7% (active) in [3]; -85.1% (active) in [4]; -79.8% (active) in assay [5]; -65.7% (active) in assay [6]. Also, the growth in [7] is -86.3% (active); in [8], -97.9% (active); in [9], -72.2% (active); in assay [10] it was -86.6% (active).
As for `C/C(=C(\c1ccc(OCCN2CCOCC2)cc1)c1ccc(OC(=O)C2CCCCC2)cc1)c1ccc(Cl)cc1`, the growth was 103% in [1]; 66.1% in assay [2]; 104% in assay [3]; 98.8% in [4]; 94.9% in [5]; 95.8% in [6]. Moreover, the growth in assay [7] was 106%; in [8], 105%; in [9] it was 99%; in assay [10], 87.4%.
For `CCOC(=O)c1cc2c(n1Cc1cc(OC)cc(OC)c1Br)-c1nc(NC(C)=O)sc1CCC2`, the growth is 89.3% in assay [1]; 81.4% in assay [2]; 122% in [3]; 74.7% in assay [4]; 61% in assay [5]; 67.1% in assay [6]. Further, the growth was 76.4% in assay [7], 85.6% in [8], 53% in [9] and 84.9% in assay [10].
`Cc1ccc(C(=O)Nc2ccc(CN3CCN(C)CC3)c(C(F)(F)F)c2)cc1C#Cc1cnc(N)cc1C#N`: the growth in assay [1] was -53.1% (active); in assay [2] it was -41.5% (active); in [3], -79.2% (active); in assay [4], -67% (active); in assay [5], -88.6% (active); in assay [6] it was -14.7% (active). Besides, the growth is -68.1% (active) in assay [7], -94.8% (active) in assay [8], -23.6% (active) in [9] and -80.8% (active) in assay [10].
